Results reported in PubChem BioAssay (EPA / NIEHS).
Some compounds were tested as several samples or in several runs, with calls that do not always agree. Active and inactive are the calls of the source. Rule for the calls: active = hit-call score of the fitted dose curve at least 0.9, where 1 is the maximum; inactive = score below 0.9.

system: not listed separately; assay: ATG_M_32_CIS: Attagene CIS-FACTORIAL HepG2 Assay for M32 Transcription Factor (Internal Marker) (AID 2282949); conditions: HepG2 Attagene cis-factorial M32 reporter, mRNA; actives raise or lower the signal;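 note: background control marker of the multiplexed CIS panel rather than a real target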
In short: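 Transient MRTU transfection of HepG2; 24 h compound treatment; TriZol RNA, oligo(dT) RT, reporter PCR, 6-FAM primer extension, HpaI cut, CE. Gain/loss of signal vs DMSO.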

Row | SMILES | outcome
1 | CCCCOC(=O)C(C)Oc1ccc(Oc2ccc(C(F)(F)F)cn2)cc1 (stereo not drawn) | inactive
2 | CCCCC(CC)CN1C(=O)C2C3C=CC(C3)C2C1=O (stereo not drawn) | inactive
3 | CCOC(=O)C(C)Oc1ccc(Oc2nc3ccc(Cl)cc3o2)cc1 (stereo not drawn) | inactive
4 | CCN(CC)C(=O)c1cccc(C)c1 | inactive
5 | COC(=O)c1cccc(C)c1S(=O)(=O)NC(=O)Nc1nc(OCC(F)(F)F)nc(N(C)C)n1 | inactive
6 | OB(O)O | inactive
7 | CCCCOCCOCCOCc1cc2c(cc1CCC)OCO2 | inactive
8 | CCCN(CCC)C(=O)SCC | inactive
9 | CCCOC(=O)NCCCN(C)C | inactive
10 | c1ccc(Nc2ccccc2)cc1 | inactive
11 | CCOC(=O)COc1cc(-n2ncc(C(F)(F)F)c(C)c2=O)c(F)cc1Cl | inactive
12 | CCCCCOC(=O)COc1cc(N2C(=O)C3=C(CCCC3)C2=O)c(F)cc1Cl | inactive

system: not listed separately; assay: ATG_M_06_CIS: Attagene CIS-FACTORIAL HepG2 Assay for M06 Transcription Factor (Internal Marker) (AID 2282950); conditions: HepG2 Attagene CIS-FACTORIAL M06 internal marker reporter; actives raise or lower the signal
In short: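 HepG2 liver cells, 24 h exposure. Reporter transcripts from transfected cis-element constructs quantified by RT-PCR/capillary electrophoresis fluorescence. Bidirectional curve fit against DMSO.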

Row | SMILES | outcome
13 | CC1(C)C(C=C(Cl)Cl)C1C(=O)OCc1cccc(Oc2ccccc2)c1 (stereo not drawn) | inactive
14 | CCCOC(=O)c1ccc(C(=O)OCCC)nc1 | inactive
15 | O=C(Nc1ccc([N+](=O)[O-])cc1Cl)c1cc(Cl)ccc1O | inactive
16 | COc1nc(C)nc(NC(=O)NS(=O)(=O)c2ccccc2OCCCl)n1 | inactive
17 | N#CSCSc1nc2ccccc2s1 | inactive
18 | CCC(O)=C1C(=O)CC(C(=O)O)CC1=O (stereo not drawn) | inactive
19 | CSC(=O)c1cccc2nnsc12 | inactive
20 | C[C@]12C[C@H](O)[C@H]3[C@@H](CCC4=CC(=O)CC[C@@]43C)[C@@H]1CC[C@@H]2C(=O)CO | inactive
21 | O=C(O)C1(C(=O)Nc2ccc(Cl)cc2Cl)CC1 | inactive
22 | COC(=O)c1ccc(I)cc1S(=O)(=O)NC(=O)Nc1nc(C)nc(OC)n1 | inactive
23 | CC(=O)S[C@@H]1CC2=CC(=O)CC[C@]2(C)[C@H]2CC[C@@]3(C)[C@@H](CC[C@@]34CCC(=O)O4)[C@H]12 | inactive
24 | CCNc1nc(N)nc(Cl)n1 | inactive
25 | CC(C)CCCCCCc1ccc(O)cc1 | inactive
26 | CCCCOC(=O)[C@@H](C)Oc1ccc(Oc2ccc(C(F)(F)F)cn2)cc1 | inactive
27 | C#C[C@]1(O)CC[C@H]2[C@@H]3CCC4=CC(=O)CC[C@@H]4[C@H]3CC[C@@]21CC | inactive
28 | CCCCC(CC)COC(=O)c1ccccc1C(=O)O (stereo not drawn) | inactive
29 | CCOC(=O)[C@H](C)Oc1ccc(Oc2nc3ccc(Cl)cc3o2)cc1 | inactive
30 | CC(=O)[C@H]1CC[C@H]2[C@@H]3CCC4=CC(=O)CC[C@]4(C)[C@H]3CC[C@]12C | inactive
31 | CCCCOC(=O)C(C)Oc1ccc(Oc2ccc(C(F)(F)F)cn2)cc1 (stereo not drawn) | inactive
32 | CCCCC(CC)CN1C(=O)C2C3C=CC(C3)C2C1=O (stereo not drawn) | inactive
33 | CCOC(=O)C(C)Oc1ccc(Oc2nc3ccc(Cl)cc3o2)cc1 (stereo not drawn) | inactive
34 | CCN(CC)C(=O)c1cccc(C)c1 | inactive
35 | COC(=O)c1cccc(C)c1S(=O)(=O)NC(=O)Nc1nc(OCC(F)(F)F)nc(N(C)C)n1 | inactive
36 | OB(O)O | inactive
37 | CCCCOCCOCCOCc1cc2c(cc1CCC)OCO2 | inactive
38 | CCCN(CCC)C(=O)SCC | inactive
39 | CCCOC(=O)NCCCN(C)C | inactive
40 | c1ccc(Nc2ccccc2)cc1 | inactive
41 | CCOC(=O)COc1cc(-n2ncc(C(F)(F)F)c(C)c2=O)c(F)cc1Cl | inactive
42 | CCCCCOC(=O)COc1cc(N2C(=O)C3=C(CCCC3)C2=O)c(F)cc1Cl | inactive

biological target: Hypoxia-inducible factor 1-alpha (Homo sapiens) (UniProt Q16665); assay: ATG_HIF1a_CIS: Attagene CIS-FACTORIAL HepG2 Assay for human Hypoxia Inducible Factor 1 (HIF1A) (AID 2282951); conditions: HepG2 Attagene cis-factorial HIF1a reporter transcription; actives raise or lower the signal
In short: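 HepG2, transient cis-reporter library, 24 h dosing. RNA → RT (oligo dT) → PCR → 6-FAM primer extension → HpaI → CE. Bidirectional curve fit vs DMSO.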

Sequence of Hypoxia-inducible factor 1-alpha (Homo sapiens) (Q16665 whole entry, looked up): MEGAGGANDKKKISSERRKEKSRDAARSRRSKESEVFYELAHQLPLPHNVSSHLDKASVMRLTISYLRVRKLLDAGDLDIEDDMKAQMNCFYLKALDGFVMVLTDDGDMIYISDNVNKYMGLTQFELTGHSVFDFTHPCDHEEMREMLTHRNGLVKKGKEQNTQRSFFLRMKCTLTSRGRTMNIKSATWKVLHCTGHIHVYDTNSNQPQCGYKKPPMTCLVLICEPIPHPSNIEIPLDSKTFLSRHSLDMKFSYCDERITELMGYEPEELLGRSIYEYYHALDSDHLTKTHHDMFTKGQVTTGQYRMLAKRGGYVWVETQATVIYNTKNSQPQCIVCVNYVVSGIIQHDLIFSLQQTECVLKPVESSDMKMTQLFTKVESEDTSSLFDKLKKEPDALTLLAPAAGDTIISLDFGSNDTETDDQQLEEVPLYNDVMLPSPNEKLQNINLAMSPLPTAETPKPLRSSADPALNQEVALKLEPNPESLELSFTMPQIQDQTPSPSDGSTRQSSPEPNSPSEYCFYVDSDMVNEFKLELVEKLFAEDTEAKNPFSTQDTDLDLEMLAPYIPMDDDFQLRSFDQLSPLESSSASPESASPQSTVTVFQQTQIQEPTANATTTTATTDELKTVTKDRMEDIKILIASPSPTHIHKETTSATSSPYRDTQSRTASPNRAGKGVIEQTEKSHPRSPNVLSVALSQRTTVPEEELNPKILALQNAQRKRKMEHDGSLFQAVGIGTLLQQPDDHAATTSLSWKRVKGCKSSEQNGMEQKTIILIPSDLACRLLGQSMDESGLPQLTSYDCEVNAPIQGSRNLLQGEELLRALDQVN

Row | SMILES | outcome | AC50
43 | CC1(C)C(C=C(Cl)Cl)C1C(=O)OCc1cccc(Oc2ccccc2)c1 (stereo not drawn) | inactive | –
44 | CCCOC(=O)c1ccc(C(=O)OCCC)nc1 | inactive | –
45 | COc1nc(C)nc(NC(=O)NS(=O)(=O)c2ccccc2OCCCl)n1 | inactive | –
46 | N#CSCSc1nc2ccccc2s1 | inactive | –
47 | CCC(O)=C1C(=O)CC(C(=O)O)CC1=O (stereo not drawn) | inactive | –
48 | CSC(=O)c1cccc2nnsc12 | inactive | –
49 | C[C@]12C[C@H](O)[C@H]3[C@@H](CCC4=CC(=O)CC[C@@]43C)[C@@H]1CC[C@@H]2C(=O)CO | inactive | 55.9 µM (active)
50 | O=C(O)C1(C(=O)Nc2ccc(Cl)cc2Cl)CC1 | inactive | –
51 | COC(=O)c1ccc(I)cc1S(=O)(=O)NC(=O)Nc1nc(C)nc(OC)n1 | inactive | –
52 | CC(=O)S[C@@H]1CC2=CC(=O)CC[C@]2(C)[C@H]2CC[C@@]3(C)[C@@H](CC[C@@]34CCC(=O)O4)[C@H]12 | inactive | –
53 | CCNc1nc(N)nc(Cl)n1 | inactive | –
54 | CC(C)CCCCCCc1ccc(O)cc1 | inactive | –
55 | CCCCOC(=O)[C@@H](C)Oc1ccc(Oc2ccc(C(F)(F)F)cn2)cc1 | inactive | –
56 | C#C[C@]1(O)CC[C@H]2[C@@H]3CCC4=CC(=O)CC[C@@H]4[C@H]3CC[C@@]21CC | inactive | 3.15 µM (active)
57 | CCCCC(CC)COC(=O)c1ccccc1C(=O)O (stereo not drawn) | inactive | –
58 | CCOC(=O)[C@H](C)Oc1ccc(Oc2nc3ccc(Cl)cc3o2)cc1 | inactive | –
59 | CCCCOC(=O)C(C)Oc1ccc(Oc2ccc(C(F)(F)F)cn2)cc1 (stereo not drawn) | inactive | –
60 | CCCCC(CC)CN1C(=O)C2C3C=CC(C3)C2C1=O (stereo not drawn) | – | 50 µM (active)
61 | CCOC(=O)C(C)Oc1ccc(Oc2nc3ccc(Cl)cc3o2)cc1 (stereo not drawn) | inactive | –
62 | CCN(CC)C(=O)c1cccc(C)c1 | inactive | –
63 | COC(=O)c1cccc(C)c1S(=O)(=O)NC(=O)Nc1nc(OCC(F)(F)F)nc(N(C)C)n1 | inactive | –
64 | OB(O)O | inactive | –
65 | CCCCOCCOCCOCc1cc2c(cc1CCC)OCO2 | inactive | –
66 | CCCN(CCC)C(=O)SCC | inactive | –
67 | CCCOC(=O)NCCCN(C)C | inactive | –
68 | c1ccc(Nc2ccccc2)cc1 | inactive | 100 µM (active)
69 | CCOC(=O)COc1cc(-n2ncc(C(F)(F)F)c(C)c2=O)c(F)cc1Cl | inactive | –
70 | CCCCCOC(=O)COc1cc(N2C(=O)C3=C(CCCC3)C2=O)c(F)cc1Cl | inactive | –
